The target in assay [1] is T1, Aspartate--tRNA(Asp/Asn) ligase (Mycobacterium tuberculosis (strain ATCC 25618 / H37Rv)) (UniProt P9WFW3). Note: in the data most compounds retested in dose-response had high values.
T1 sequence (whole entry): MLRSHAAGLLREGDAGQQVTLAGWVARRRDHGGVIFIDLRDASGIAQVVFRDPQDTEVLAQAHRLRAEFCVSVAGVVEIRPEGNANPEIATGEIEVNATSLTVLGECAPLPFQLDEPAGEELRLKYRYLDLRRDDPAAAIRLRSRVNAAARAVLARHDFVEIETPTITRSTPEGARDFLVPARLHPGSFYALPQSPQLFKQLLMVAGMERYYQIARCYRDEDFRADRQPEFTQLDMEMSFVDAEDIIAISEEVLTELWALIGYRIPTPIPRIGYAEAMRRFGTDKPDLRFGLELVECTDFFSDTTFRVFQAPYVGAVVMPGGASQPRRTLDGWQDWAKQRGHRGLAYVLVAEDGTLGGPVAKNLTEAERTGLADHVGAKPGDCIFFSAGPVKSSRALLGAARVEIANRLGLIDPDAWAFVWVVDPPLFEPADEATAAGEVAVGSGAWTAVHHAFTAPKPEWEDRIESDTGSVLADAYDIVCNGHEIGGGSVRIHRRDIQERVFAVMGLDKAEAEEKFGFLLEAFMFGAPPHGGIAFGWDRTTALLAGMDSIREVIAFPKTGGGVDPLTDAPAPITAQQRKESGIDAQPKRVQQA
The experiment in a line: Assay for Asp RNA synthetase-1 from Mycobacterium tuberculosis. Type of assay: functional. The arrangement: scale not given: direction of the effect not stated beside the values. Particulars: 30 µM.

Assay [2] deals with Shiga toxin 2 (Escherichia coli O157:H7) (UniProt P09385+P09386). Nature of the assay: E. coli 0.157:H7 Shiga Toxin SOP - stx2 screening assay. Type of assay: functional. Particulars: 30 µM. Details: scale not given: direction of the effect not stated beside the values.

As to `CC(C)c1nc(C(=O)NCCn2ccnc2)nn1-c1cccc(F)c1`, the Percent Effect in assay [1] was -3.06%; in assay [2], 32.1%.
For `Cc1nc2n(n1)CC(Nc1cc(C(F)(F)F)nc3ncnn13)CC2` (stereo not given) the same measures were -5.49% and -1.67%.
For `CCc1nccn1C1CCCN(C(=O)c2cnn(C)c2C2CC2)C1` (stereo not given) the same measures were -4.23% and 21.1%.
For `CS(=O)(=O)c1ccc(C(O)CN2CCC(c3ccn[nH]3)CC2)cc1` (stereo not given) the same measures were -7.22% and -3.06%.
As for `CCn1cc(C(=O)N2CCCC(c3[nH]ncc3S(C)(=O)=O)C2)cn1` (stereo not given), the values for the Percent Effect in assay [1] and in assay [2] were -3.25% and -8.37%, respectively.
The like results for `CCOCCCn1c(NC(=O)c2ccc(C)nc2)nc2ccccc21` were, in that order, -3.79% and 14.9%.
For `CCCOc1ccc(CNC(=O)N2CCC(C(N)=O)C2)cc1` (stereo not given) the same measures were 0.4% and -0.133%.
For `Cc1occc1C(=O)N1CCC2(CCN(Cc3nccs3)C2)CC1` the same measures were 0.208% and -15.8%.
Regarding `Cc1n[nH]c(C)c1C1CCCN1C(=O)NCC(=O)NC(C)(C)C` (stereo not given), the Percent Effect in assay [1] is 1.47%; in assay [2], -24.4%.
For `Cc1ccoc1C(=O)N1CC[C@H]2O[C@@H](C)C[C@H]2C1` the same measures were -2.48% and -17.1%.
The like results for `Cc1nc2ccnn2c(C)c1CCC(=O)N1CCN(C2CC2)CC1` were, in that order, 3.26% and 33%.
For the compound `Cn1cccc1CNC(=O)N(CCO)C1CCCc2ccccc21` (stereo not given), the Percent Effect in assay [1] is -1.95%; in assay [2], -4.96%.
Take `CC(O)CN1CCN(C(=O)c2ccc3c(c2)COC3)CC1` (stereo not given): the Percent Effect is -4.85% in assay [1] and -19.4% in assay [2].
For `CCn1cnnc1C1CCN(C(=O)c2ccccc2OC)CC1`, the Percent Effect in assay [1] is -4.13%; in assay [2] it was 14.1%.
Turning to `CN(C)C[C@@H]1C[C@@H]2CN(C(=O)c3ccoc3)CC[C@@H]2N1CC1CC1`, the figures for the Percent Effect in assay [1] and in assay [2] were 2.34% and 8.89%, respectively.
The like results for `Cc1cnn(CC2CCCN2CC(=O)Nc2cc(C(C)(C)C)no2)c1` (stereo not given) were, in that order, 0.278% and -37.5%.
For `O=C(NCCNc1ncccn1)N1CCSCC1` the same measures were -0.235% and 17.7%.
For `Cn1cnc2c1C(COCc1ccccc1)N(Cc1ccncc1)CC2` (stereo not given) the same measures were 2.91% and -1.07%.
Consider `O=C(COc1ccc2c(c1)CCC2)NS(=O)(=O)c1cncc(Br)c1`, for which the Percent Effect in assay [1] was determined as 4.7%; in assay [2], 4.36%.
For `CCc1nc(C2CCCN2C(=O)C2=COCC2)no1` (stereo not given) the same measures were -0.485% and -3.44%.
For `O=C(Nc1ccccn1)C1CC(=O)N(Cc2ccccn2)C1` (stereo not given) the same measures were 2.43% and -18.5%.
For `Cc1ccc(-c2nc(CN3CCCC3Cn3cc(C)cn3)no2)cc1` (stereo not given) the same measures were 1.48% and -24.5%.
As for `CCc1noc(CNc2ccc(C(=O)N3CCCC(C)C3)cc2C)n1` (stereo not given), the Percent Effect in assay [1] was -1.27%; in assay [2] it was 19.1%.
The like results for `CC1CCCCN1c1nc2c(c(=O)[nH]1)CCN(Cc1cccnc1)C2` (stereo not given) were, in that order, 1.98% and -8.32%.
The like results for `Cc1csc(N2CCCN(C(=O)c3c(C)oc(C)c3C)CC2)n1` were, in that order, -1.31% and -3.9%.
Regarding `Cc1nn(C)c(Cl)c1C1CCCN1CCc1ccccn1` (stereo not given), the Percent Effect was 1.79% in assay [1] and -0.4% in assay [2].
For `CS(=O)(=O)NCC1CCCN(C(=O)COc2ccc(F)cc2)C1` (stereo not given) the same measures were -1.75% and -25.1%.
As to `O=C(O)c1cc(S(=O)(=O)Nc2cc(F)ccc2F)cc2c1OCCO2`, the Percent Effect in assay [1] was -2.5%; in assay [2], 31.1%.
`Cc1nc(CN2CCN(Cc3nccn3C)CC2)no1`: the Percent Effect in assay [1] was -3.87%; in assay [2], 6.4%.
For `Cc1noc(C)c1-c1cnc(CC2CCN(C(=O)c3cc[nH]n3)C2)cn1` (stereo not given) the same measures were 4.09% and 7.65%.
For `CN1CCCC1CNC(=O)CCCOCc1ccccc1` (stereo not given) the same measures were 0.589% and 23.4%.
For the compound `O=C(NCC1CC1)c1nc(COc2ccc3c(c2)OCO3)no1`, the Percent Effect in assay [1] was -5.11%; in assay [2] it was -58.6%.
The like results for `CN(CC1CCCCO1)C(=O)c1ccnc(OC2CCC2)c1` (stereo not given) were, in that order, -2.11% and -8.22%.
Regarding `O=C(Nc1cccc(N2CCCC2)c1)C1CCCN1c1nccs1` (stereo not given), the Percent Effect is 1.21% in assay [1] and -4.67% in assay [2].
With `COc1ccc(-n2ncc(C(=O)NCC3COC(C)(C)O3)c2N)cc1` (stereo not given), the values for the Percent Effect in assay [1] and in assay [2] were -2.49% and 7.2%, respectively.
The like results for `Cc1cccc(C2(CNC(=O)CCN3C(=O)CCC3=O)CCCC2)c1` were, in that order, -4.05% and 9.87%.
Turning to `CCCS(=O)(=O)N1CCO[C@H]2[C@H](OCc3ccccn3)CC[C@@H]21`, the Percent Effect is 3.5% in assay [1] and -8.66% in assay [2].
In the case of `Cc1nc(C)c(C(=O)NCCNC(=O)Cc2cccc(F)c2)s1`, the Percent Effect in assay [1] stood at 4.17%; in assay [2], 6.14%.
For the compound `CC(C)n1ccnc1C1CCN(C(=O)c2ccccc2)CC1`, the figures for the Percent Effect in assay [1] and in assay [2] were -4.71% and 12.4%, respectively.
For `Cn1cc(CN2CC[C@H]3O[C@H](C(=O)NCc4ccco4)CC[C@H]32)cn1` the same measures were 5.47% and -27.7%.
For the compound `O=C(NCCO)c1ccn(-c2ccc3ccccn23)n1`, the Percent Effect in assay [1] was 2.94%; in assay [2], -37%.
`COCCOc1ccccc1C(=O)N1CCCCC1c1nccs1` (stereo not given): the figures for the Percent Effect in assay [1] and in assay [2] were 4.67% and -6.36%, respectively.
As to `Cc1nc(NC2CCCC2)cc(C2CCN2C(=O)c2cccnc2)n1` (stereo not given), the Percent Effect in assay [1] was determined as 2.75%; in assay [2], 2.33%.
The like results for `CN(C)C(=O)c1ccc2c(c1)N(C)C(CC(=O)NCc1ccno1)CO2` (stereo not given) were, in that order, -2.42% and -9.52%.
In the case of `COc1ccc(-c2nc(CN3CCCC3Cn3cccn3)no2)cc1` (stereo not given), the Percent Effect is -3.19% in assay [1] and -24.1% in assay [2].
For the compound `c1ncn(CC2CN(Cc3csc(C4CCCC4)n3)CCO2)n1` (stereo not given), the Percent Effect in assay [1] was -2.81%; in assay [2], 13.4%.
For `Cc1nnc2n1CCN(Cc1csc(-c3ccc(F)cc3)n1)C2` the same measures were 2.74% and 3.01%.
The like results for `COc1ccccc1CNC(=O)Cn1ncc2c1c(C)nn2C` were, in that order, -0.668% and -20.2%.
The like results for `CC(CNC(=O)c1cccnc1Oc1cccnc1)N(C)C` (stereo not given) were, in that order, -3.18% and -12.1%.
In the case of `Cc1nc(CN2CCCC(N(C)Cc3cscn3)C2)no1` (stereo not given), the figures for the Percent Effect in assay [1] and in assay [2] were 4.73% and -14.1%, respectively.

Values taken from ChEMBL document CHEMBL3988442, “University of Dundee, Small-Polar-MMV Screening Library” (2021).
